Values joined by “and” are separate entries in the source; they are usually repeats but may differ in a detail not shown here. Equal values may be shown once. In all, about 370,000 compounds went through this assay and about 2,300 (0.62%) were called active. The sample holds actives, similar compounds and a random draw of the others, so the mix is not that of the screen. Unmarked numbers belong to inactive results.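 The calls were made as follows: active = lowest replicate activation of at least 40%, so every replicate reaches that level; inactive = the rest.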
Test: GLuc luminescence reporter in INS-1E cells, primary screen for activators of glucose-dependent secretion of insulin (AID 743287);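 also: 0% = median of neutral control wells and 100% = median of IBMX positive control wells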
Conditions: INS-1E GLuc reporter insulin secretion, 2-3 h, at 16.6 µM, hits give high values

Compound	activation
Brc1ccccc1/C=N/Nc1nc2ccccc2o1	46.6% (active)
CC(=O)Nc1cc(-c2ccc(N3CCN(C)CC3)cc2)cn2c(-c3cccc(C(=O)N(C)C)c3)cnc12	40.3% (active)
CCn1c(SCC(=O)Nc2ccc3c(c2)OCCO3)nnc1C(C)C	13.3%
CO[C@@H]1CN(C)C(=O)c2cc(NC(=O)c3cccc(Oc4ccccc4)c3)ccc2OC[C@H](C)NC[C@@H]1C	-6.99%
Oc1c(Br)cc(/C=N/NC(=S)NCC2CCCO2)cc1Br (stereo not given)	-34.5%
Cc1cccc(-c2ccc(C3[C@H]4CNC[C@@H]3N4S(=O)(=O)c3ccccc3F)cc2)c1 (stereo not given in full)	-12.2% and 1.38%
N#C[C@H]1[C@H](c2ccccc2)[C@@H](CO)N1C(=O)c1cccnc1	1.43%
Cc1ccnc(NS(=O)(=O)c2ccc(NC(=O)c3oc4ccc(F)cc4c3C)cc2)n1	17.6%
CN1c2ccc(-c3ccc(F)cc3)cc2[C@@H]2[C@@H](CCN2C(=O)c2cccnc2)[C@H]1CO	18.2%
O=C(Nc1cc(F)ccc1F)N1CCCCN2[C@H](CO)[C@@H](c3ccc(-c4cccnc4)cc3)[C@@H]2C1	-2.5%
O=C(NCC1CCCCC1)c1cc(S(=O)(=O)N2CCCCC2)ccc1N1CCOCC1	-3.7%
C[C@@H]1CN([C@@H](C)CO)C(=O)c2cccc(NC(=O)C3CC3)c2O[C@@H]1CN(C)C	21.1%
O=C(COC(=O)c1cccc(Cl)c1)Nc1ccc2[nH]c(=O)[nH]c2c1	5.13%
CCCC#Cc1ccc([C@H]2[C@H]3CN(C(=O)Nc4cccc(F)c4)CC(=O)N3[C@H]2CO)cc1	-20.8%
CCCNC(=O)N1CC(=O)N2[C@H](CO)[C@H](c3ccc(C#Cc4cccc(OC)c4)cc3)[C@H]2C1	-24.3%
COc1ccc(CN(C)C[C@H]2Oc3c(NC(=O)c4cnccn4)cccc3C(=O)N([C@H](C)CO)C[C@@H]2C)cc1	3%
O=C(Nc1ccc(CN2CCOCC2)cc1)c1cc(Cl)ccc1Cl	-0.035%
CN1CCCc2nc(-c3ccccc3)ccc21	15.2%
Cc1ccc2c(Cl)c(C(=O)Nc3nn[nH]n3)sc2c1	-4.19%
Cc1ccccc1C(=O)NC(=S)NC1CC1	-11.6%
CC(C)(C(=O)N1CCC1(C)C(=O)NS(=O)(=O)c1ccc(Br)cc1)c1ccccc1 (stereo not given)	41.5% (active)
Cc1ccc(CNC(=O)c2ccccc2CCc2ccccc2)cc1	-27.9%
CC(C)CC#Cc1ccc([C@@H]2[C@@H](CO)N3C(=O)CN(C(=O)c4cnccn4)C[C@@H]23)cc1	25.5%
COc1cccc2cc(-c3cc(=O)oc4cc(C)c(O)cc34)oc12	78.5% (active)
Cc1ccc(S(=O)(=O)N(C)C[C@@H]2Oc3ccc(NC(=O)Nc4ccc(F)cc4)cc3C(=O)N([C@H](C)CO)C[C@@H]2C)cc1	-24.3%

Compound	activation
CCCCCN1CC(O)=C(c2nc(-c3ccc(Cl)cc3)cs2)C1=N	35.7%
COCCCNC(=O)CNC(=O)c1nn(-c2ccc(OC)cc2)c(=O)c2ccccc12	5.37%
COc1ccc(S(=O)(=O)N2CCOCC2)cc1NC(=O)Cc1c(F)cccc1Cl	-12.7%
CCCNC(=O)N1CC2(CN(C(=O)C3CCCCC3)C2)c2c([nH]c3cc(OC)ccc23)[C@@H]1CO	13.6%
CO[C@@H]1CN(C)C(=O)c2ccc(NS(C)(=O)=O)cc2OC[C@@H](C)N(C(=O)CC2CC2)C[C@@H]1C	-7.78%
CCSc1ccccc1C(=O)Nc1ccc2c(c1)OCO2	-1.24%
C[C@@H]1CCCCO[C@@H](CN(C)C(=O)CCCN(C)C)[C@@H](C)CN([C@H](C)CO)C(=O)c2cc(NC(=O)CCCN(C)C)ccc2O1	12.7%
O=C(C[C@H]1CC[C@H](NC(=O)c2ccncc2)[C@H](CO)O1)Nc1ccccc1	22%
Nc1[nH]c(C(=O)c2ccccc2)c(-c2ccncc2)c1C(=O)NCc1cccc2ccccc12	49.2% (active)
C[C@@H]1CN([C@@H](C)CO)C(=O)c2cc(NC(=O)Nc3ccccc3)ccc2O[C@H]1CN(C)S(=O)(=O)c1ccccc1	6.36%
COc1ccccc1S(=O)(=O)N[C@@H]1C=C[C@H](CC(=O)NCc2cccc(F)c2)O[C@H]1CO	10.3%
COc1ccc(CCNC(=O)CSc2nc(-c3ccc(OC)c(OC)c3)ccc2C#N)cc1	46.1%
O=C(Nc1ccccc1F)N1CC(=O)N2[C@H](CO)[C@H](c3ccc(C#CC4CC4)cc3)[C@@H]2C1	-9.47%
CCC(=O)N(C)C[C@@H]1Oc2cc(C#CCOC)ccc2S(=O)(=O)N([C@H](C)CO)C[C@H]1C	8.1%
COc1ccc(COC(=O)c2n[nH]c3ccccc23)cc1F	-12.2%
Cc1cccc(CS(=O)(=O)c2ncc(Cl)c(C(=O)Nc3ccc(F)cc3)n2)c1	44.8% (active)
O=C(NNC(=O)c1cccc(S(=O)(=O)Nc2ccc(Cl)cc2)c1)c1ccc(=O)[nH]c1	0.241%
O=c1c2ccccc2c(-c2ccccc2)nn1-c1ccccn1	53.1% (active)
O=C(Nc1ccc(F)cc1)N1CC(=O)N2[C@H](CO)[C@H](c3ccc(C#Cc4ccccc4)cc3)[C@H]2C1	-21.6%
CCn1c(CNC(=O)c2ccco2)nnc1SCC(=O)Nc1cccc(F)c1	-2.18%
Cc1nc(N2[C@H](CO)[C@H](c3ccccc3)[C@H]2CNCC2CCC2)sc1C	2.74%
COc1ccc(NC(=O)N(C)C[C@@H]2Oc3c(NS(=O)(=O)c4cn(C)cn4)cccc3C(=O)N([C@H](C)CO)C[C@@H]2C)cc1	8.28%
O=C(CN1CCC(NC(=O)C2CC2)CC1)Nc1ccccc1[N+](=O)[O-]	96.7% (active)
COc1ccccc1CNS(=O)(=O)c1cc(C(=O)NCc2ccccn2)c(Cl)cc1Cl	4.38%
C/C=C/c1ccc2c(c1)O[C@@H](CN(C)C(=O)c1ccncc1)[C@@H](C)CN([C@H](C)CO)S2(=O)=O	9.46%

Compound	activation
CCCCCCCCCCOC(=O)Cn1c(COc2ccc(C)cc2)[n+](C)c2ccccc21	193% (active)
Cc1ccccc1S(=O)(=O)N1CC(=O)N2[C@H](CO)[C@@H](c3ccc(C#Cc4ccccc4)cc3)[C@H]2C1	-6.46%
COc1ccc(S(=O)(=O)N2CCOCC2)cc1NC(=O)COc1ccccc1	43.9% (active)
C[C@H]1CN([C@@H](C)CO)C(=O)Cc2cc(NC(=O)Cn3cnnn3)ccc2O[C@@H]1CN(C)Cc1ccc(-c2ccccc2)cc1	-17.4%
COc1ccc(/C=C2/C(=O)OCc3cc(OC)c(OC)cc32)c(OC)c1	90.1% (active)
COC(=O)C1=C(C)NC(=S)NC1c1ccc(OC)cc1 (stereo not given)	140% (active)
Cn1c(=O)oc2cc(S(=O)(=O)N3CCC(C(=O)Nc4ccc(OC(F)(F)F)cc4)CC3)ccc21	48.6% (active)
S=C(NCCCc1cnc[nH]1)NCCCN(Cc1ccc(Cl)c(Cl)c1)c1ccc(Br)cn1	17%
CCn1c(C)cc(=O)cc1-c1ccc(Cl)cc1	9.35%
COc1ccc(Cl)cc1NC(=O)CN(C)CC(=O)Nc1ccc2c(c1)OCO2	-15.8%
CC(=O)Nc1ccc2c(c1)CC(=O)N(C)C[C@H](C)[C@H](CN(C)S(C)(=O)=O)O2	17.7%
O=C(c1ccc(F)cc1)N1CC(=O)N2[C@@H](CO)[C@@H](c3ccc(C#Cc4ccc(F)cc4)cc3)[C@@H]2C1	-24.9%
COc1ccc(NC(=O)Nc2ccc3c(c2)C(=O)N([C@@H](C)CO)C[C@@H](C)[C@@H](CN(C)C(=O)Nc2ccc(F)cc2)OCCCC[C@@H](C)O3)cc1	-7.03%
C[C@@H]1CN([C@H](C)CO)C(=O)c2cc(C#Cc3ccncc3)cnc2O[C@H]1CN(C)Cc1ccncc1	9.79%
C[C@H](CO)N1C[C@H](C)[C@@H](CN(C)C(=O)Nc2cc(F)ccc2F)Oc2cc(C#CC3CC3)ccc2S1(=O)=O	-8.09%
Cc1noc(C)c1NC(=O)Nc1ccc2c(c1)C(=O)N([C@@H](C)CO)C[C@H](C)[C@@H](CN(C)C)O2	11.6%
C[C@@H]1CN([C@H](C)CO)C(=O)c2cc(NS(=O)(=O)c3cccs3)ccc2O[C@@H](C)CCCCO[C@@H]1CN(C)C(=O)c1ccncc1	-1.55%
COc1ccc(CCNC(=O)CS(=O)(=O)Cc2nc(-c3ccc(C)cc3)oc2C)cc1OC	-11.8%
COc1ccc(C#Cc2cnc3c(c2)C(=O)N([C@H](C)CO)C[C@@H](C)[C@H](CN(C)C(=O)Nc2cccc(OC)c2)O3)cc1	6.97%
C[C@@H]1CN([C@@H](C)CO)C(=O)CCCn2cc(nn2)CO[C@@H]1CN(C)S(=O)(=O)c1ccccc1C#N	4.61%
O=C(NCCc1ccccc1)c1c[nH]c2ccc(F)cc2c1=O	-9.34%
Cc1cccc(-c2c(NC(=O)c3ccco3)oc3ccc(Cl)cc3c2=O)c1	-13.2%
CN(CC(=O)Nc1ccc(C(N)=O)cc1)S(=O)(=O)c1ccc2c(c1)OCCO2	-7.44%
COc1ccc(CCNC(=O)CCn2c(=O)oc3ccccc32)cc1OC	49.9%
COc1ccc(C(=O)Nc2ccc(C3(C#N)CCCC3)cc2)cc1OC	-6.21%

— PubChem BioAssay AID743287 (Broad Institute, 2014)
